# High-throughput results deposited in PubChem BioAssay by National Center for Advancing Translational Sciences (NCATS).
# Lassa entry inh: Lassa virus entry inhibition. AID 540256. Lassa virus pseudotype entry inhibition, cell reporter. hit rate 1.2% among 300,000. Potency, µM (highest dose often 37.9 µM), for inactives: at the top dose activity change, negative = inhibition, actives largely listed as inhibitors; calls by dose curve; tested in HEK293 cells; also: potency is read from the fitted curve at half-maximal effect; nearly all actives have a fitted effect of over 50% in size
# HCV inh: inhibitors of hepatitis C virus infection | hit rate 3.4% among 340,000 | Potency, µM (doses to about 41.8 µM), without a hit: top-dose activity change, negative = inhibition, most hits filed as inhibitors | Huh7.5.1 HCVcc-Cre infection, luciferase reporter, 44 h | AID 651820; also: potency is read from the fitted curve at half-maximal effect
#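 Compounds are dispensed onto cells plated 4 h earlier at 1,000 per well, with HCVcc-Cre virus (about 0.5 moi) added next. Following 44 h of culture, luminescent signal is measured for 15 sec after 15 min with substrate at room temperature.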
# Marburg entry inh: inhibitors of Marburg virus binding or cell entry; Marburg virus pseudotyped entry inhibition, cell reporter; Potency, µM (titrated, usually from 37.8 µM), for the others: top-dose activity change, negative = inhibition, usual class: inhibitors; hit rate 1.8% among 300,000; calls by dose curve; tested in HEK293 cells; also: potency is read from the fitted curve at half-maximal effect
# Pf growth 48h: inhibits P. falciparum growth in the first generation, 48 h; hit rate 5.9% among 310,000; P. falciparum luciferase growth in erythrocytes, 48 h; Potency, µM (series often up to 28.7 µM), inactives show top-dose activity change, negative = inhibition, most hits filed as inhibitors; AID 504832; also: potency is read from the fitted curve at half-maximal effect
#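 Parasite viability was followed by luminescence of a genomically integrated firefly luciferase. Cultures held 0.1% parasitemia at 2% hematocrit (final), incubated under 5% CO2 at 37 C.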
# HCMV antiviral: blocks human cytomegalovirus replication; activity change, negative = inhibition, % at 57.5 µM; AID 1259415; hit rate 4.5% among 410,000; HFF cells, HCMV-luciferase reporter, 72 h; stronger effect = lower value; in the data active = activity change below about -60%; inconclusive = no clear call, values can overlap the other calls; inactive = above about -39%
#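 Inhibition of viral replication was scored as loss of reporter luminescence in HFFs infected with HCMV-luciferase (MOI 1 PFU/cell) for 72 h; compounds tested at 2 doses, normalized to buffer and Salinomycin controls.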
# Pf growth 96h: P. falciparum growth inhibition at 96 hours; Potency, µM (series often up to 28.7 µM), inactives show at the highest dose activity change, negative = inhibition, hits mostly inhibitors; AID 504834; hit rate 6.9% among 320,000; P. falciparum luciferase reporter growth, 96 h; also: potency is read from the fitted curve at half-maximal effect
#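 Compounds incubated with erythrocytes infected by luciferase-expressing P. falciparum (2% hematocrit, 0.05% parasitemia final) for 96 hours, 37 C in 5% CO2. Growth inhibition scored as decreased luciferase luminescence.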
# The depositor's hits bear a star; ? = inconclusive; nt = no result given; [ ] = remark or other dose. This is a sample that favours compounds with a hit; in the whole collection about 14% have one here. Unless noted, calls follow the shape of the dose curve; as a rule, active = well fitted inhibition curve with a large enough effect; inconclusive = small, poorly fitted or top-dose-only effect, or another doubt; inactive = no such curve, though single readings can be large or run the other way. % is scaled to controls: 0 for no effect and ±100 for the full control effect.
SMILES,Lassa entry inh,HCV inh,Marburg entry inh,Pf growth 48h,HCMV antiviral,Pf growth 96h
COc1ccccc1-c1cc(C(=O)N/N=C/c2ccoc2)c2ccccc2n1,-28%,-16%,?,9.3µM*,-23,0%
COc1ccccc1CC(=O)N1CCCC1,6%,20%,19%,9%,-7,5%
CCCCn1c(N)c(N(CC(C)C)C(=O)c2cccc(S(=O)(=O)N(C)c3ccccc3)c2)c(=O)[nH]c1=O,3%[46.1 µM],3%,-3%,?,-11,?
COc1ccccc1C/C(N)=N/OC(=O)c1cccs1,10µM*,?,11µM*,13%,65,19%
Cc1cc(NC(=O)c2ccccc2Cl)ccc1NC(=O)c1ccccc1Cl,nt,?,nt,3%,93,142%
COC(=O)CNC(=O)CNC(=O)c1nn(-c2ccc(OC)c(OC)c2)c(=O)c2ccccc12,nt,6%,nt,17%,8,28%
Cc1cc(Br)cn2c(Cc3ccccc3C(F)(F)F)c(-c3ccc(F)cc3)nc12,nt,nt,nt,nt,17,nt
N#Cc1c(NC(=O)CSc2nc(-c3ccccc3)cc(C(F)(F)F)n2)sc2c1CCC2,?,18%,?,3%,0,31%
COC(=O)C/C=C\[C@H](C)[C@@H](OCc1ccccc1Br)C(C)C,nt,nt,14%[14.2 µM],nt,nt,nt
C=C(C)Cn1c2ccc(NC(=O)NCc3ccccc3)cc2c(=O)n1C,nt,nt,nt,nt,10,nt
O=C(COc1ccc(F)cc1)NCC(c1ccc(Cl)cc1)N1CCCCC1 (stereo unspecified),28%[46.1 µM],nt,?,nt,-3,nt
COc1cc(NC(=O)Cc2ccccc2)ccc1NC(=O)c1ccccc1,-1%[46.1 µM],?,-2%[46.1 µM],12%,-32,10µM*
CN1[C@@H]2CC[C@H]1CC(OC(=O)[C@@H](O)c1ccccc1)C2 (stereo partly specified),nt,nt,28%,-15%,nt,-20%
Cn1c(=O)c2c(SCc3cccnc3)nc(CC(C)(C)C)nc2n(C)c1=O,nt,-16%,nt,nt,-36,?
N#Cc1cccc(OC(=O)C2CCN(C(=O)c3ccc(F)cc3)CC2)c1,nt,nt,nt,nt,32,nt
COc1ccc(C(=O)c2ccccc2)c2c(O)ccc(C(=O)c3ccccc3)c12,?,2.5µM*,14µM*,?,-79*,nt
CN(C)c1nc(Nc2ccccc2)nc(Oc2ccc(=O)[nH]n2)n1,-1%,-9%,-7%,-9%,-12,0%
Cc1ccc(S(=O)(=O)N(C)c2ccc(C(=O)Nc3cccc(C)n3)cc2)cc1,-14%,?,?,-2%,-77*,0%
Cc1ccc(C2CC(c3cccs3)=NN2C(=O)CSC2=NN3CCCC(=O)N=C3S2)cc1 (stereo unspecified),nt,-1%,nt,9.3µM*,-3,1µM*
CCOC(=O)C1CCCN(CC(=O)NC2=Nc3ccccc3N=C(C)C2c2ccccc2)C1 (stereo unspecified),?,-5%,?,10µM*,-36,?
CC(=O)Nc1cccc(NC(=O)c2cc(-c3cccnc3)nc3ccc(Br)cc23)c1,-12%,14µM*,?,5.2µM*,-28,?
Cc1ccccc1NC(=O)C(C)N1C(=O)c2ccccc2C1=O (stereo unspecified),2%[46.1 µM],12%,1%[46.1 µM],-11%,-19,2.9µM*
O=C(O)c1ccccc1-c1ccc(C=C2C(=O)N(c3ccccc3)C(=S)N(c3ccccc3)C2=O)o1,nt,-3%,nt,24%,5,12µM*
O=S(Cc1ccc(Br)cc1)Cc1nnc(SCc2ccc(Cl)cc2)n1-c1ccccc1 (stereo unspecified),13µM*,6.3µM*,?,?,-66*,?
NCCN,nt,nt,nt,-2%,nt,-9%
SMILES,Lassa entry inh,HCV inh,Marburg entry inh,Pf growth 48h,HCMV antiviral,Pf growth 96h
c1ccc(Cn2nnc3c(N4CCCCCC4)ncnc32)cc1,nt,-24%,nt,?,-29,?
CCOC(=O)c1cccc(NC(=O)Cn2c(=O)c3cccn3c3ccccc32)c1,?,nt,nt,nt,38,nt
O=C(CCNS(=O)(=O)c1ccccc1)NNC(=O)COc1ccc(Cl)cc1,nt,6%,nt,-28%,-24,6%
Cc1cc(NC(=O)COC(=O)c2c(Cl)cccc2Cl)no1,nt,9%,nt,?,-68*,-28%
O=C(Cn1cc(COc2ccc3ccc(=O)oc3c2)nn1)c1ccc(O)cc1,?,2.5µM*,nt,nt,16,nt
CCCCc1ccc(NC(=O)CSC2=NN3CCCC(=O)N=C3S2)cc1,?,11µM*,?,-4%,-39,2.1µM*
Clc1ccc(-c2csc(Nc3ccccc3)[n+]2Cc2ccco2)c(Cl)c1,4%,?,?,12µM*,-38,?
Cc1ccc(C(=O)Nc2nc(COc3ccccc3)cs2)s1,-45%,11µM*,-20%,7%,-75*,-16%
CC(C)Cn1c(N)c(C(=O)CSc2ccc3c(c2)OCCO3)c(=O)n(C)c1=O,?,2µM*,?,4%,-94*,63%
CCN(CC)c1ccc2ccc(=O)oc2c1,-16%,-24%,1%[46.1 µM],-34%,-10,9.3µM*
Fc1ccccc1N1CCN(C(c2ccnc3ccccc23)c2nnnn2-c2ccc3c(c2)OCCO3)CC1 (stereo unspecified),nt,nt,nt,nt,-29,nt
C(=N\Nc1nc2ccccc2[nH]1)/c1c[nH]c2ccccc12,?,?,?,0.66µM*,3,26%
COc1ccc(CC(=O)NNc2ncnc3c2cnn3-c2ccccc2)cc1,5.2µM*,-27%,24%,16%,-7,45%
O=C(COc1coc(CN2CCc3ccccc3C2)cc1=O)Nc1ccc([N+](=O)[O-])cc1,5%,?,-1%,?,0,?
Cc1cc(C)cc(-n2ccnc2SCC(=O)Nc2nc3ccc(C)cc3s2)c1,-17%[46.1 µM],nt,nt,nt,9,nt
COCCNC(=O)/C(C#N)=C/c1cccc(/C=C(\C#N)C(=O)NCCOC)c1,?,10µM*,?,?,-68*,?
Cc1c(C(=O)Cc2ccccc2)n(C)c2ccccc12,?,-13%,-16%,-13%,9,2%
CC/C(=N\NC(=O)c1ccc2c(c1)OCO2)c1ccccc1,nt,0%,nt,63%,29,?
O=C(C1CC1)N1CCc2cc(Br)cc(S(=O)(=O)NCCCN3CCCC3)c21,2%,?,-17%,-1%,19,9.3µM*
COc1cc(C(=O)Nc2ccc(S(=O)(=O)NC(C)(C)C)cc2)cc(OC)c1OC,-1%,13µM*,0%,nt,62,-55%
CC1=CC(c2ccc(Cl)cc2)n2ncnc2N1 (stereo unspecified),nt,0.89µM*,nt,nt,?,nt
CC(=NNC(=S)N1CCCCC1)c1cccc(C)n1,?,-70%,?,nt,-23,nt
CCC(=O)N/N=C/c1ccc(-c2ccc([N+](=O)[O-])cc2)o1,?,-12%,4%,-2%,-26,10µM*
COCCCn1c(=O)c2sccc2n2c(CCCC(=O)Nc3cccc(OC)c3)nnc12,2%[46.1 µM],nt,nt,nt,-37,nt
COc1cc(-c2noc(-c3ccc(N4CCOCC4)c([N+](=O)[O-])c3)n2)cc(OC)c1OC,12%[46.1 µM],nt,-2%[46.1 µM],nt,6,nt
